Measurements taken from PubChem BioAssay AID686979 (National Center for Advancing Translational Sciences (NCATS), 2013).
Values joined by “and” are separate entries in the source; they are usually repeats but may differ in a detail not shown here. Equal entries are not always repeated. In all, about 420,000 compounds went through this assay and about 50,000 (12%) were called active. About 26% were inconclusive and are not listed. For the sample, actives were picked, then their nearest neighbours and some compounds at random. A number with no mark means an inactive call. The call rests on the fitted dose curve; in most records, active means well fitted inhibition curve with a large enough effect; inconclusive means small, poorly fitted or top-dose-only effect; inactive means flat fitted curve, though single readings scatter.

Assay: qHTS for Inhibitors of human tyrosyl-DNA phosphodiesterase 1 (TDP1): qHTS in cells in presence of CPT; further: nearly all actives have a fitted effect of over 55% in size
Conditions: chicken DT40 Tdp1-/-;hTDP1 cells + 20 nM CPT, ATP luminescence, 48 h; series mostly up to 46.2 µM; activity change, negative = growth inhibition: at the top concentration
How it was run: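 Cell growth measured by CellTiter-Glo luminescence after a minimum 48 h, 37 C compound exposure with 20 nM CPT in Tdp1-knockout DT40 cells stably expressing hTDP1, seeded 400/well; qHTS titration format.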
On the % scale 0 is the no-effect control and ±100 the full control effect; potency means the concentration at half of the fitted maximal effect.

SMILES | activity change, negative = growth inhibition | Potency
COc1ccc2[nH]c3ccc(OC)cc3c2c1 | -5.32% | 
OCCCNc1nccc(-c2cc(Nc3cccc(Cl)c3)ncn2)n1 |  | 1.16 µM (active)
O=C(NC1CC(=O)N(c2ccc(F)cc2)C1)c1cccs1 (stereo unspecified) | -7.52% | 
COc1cccc(-n2nc(C(=O)N3CCN(Cc4ccccc4)CC3)c3ccccc3c2=O)c1 |  | 20.6 µM (active)
CCOc1ccccc1NC(=O)C1CCCN(S(=O)(=O)c2cn(C)cn2)C1 (stereo unspecified) | 13.4% | 
CC1(C(=O)Nc2cccc3c2CCCC3)CCN1C(=O)C1(c2ccccc2)CC1 (stereo unspecified) |  | 16.4 µM (active)
O=C(CC1C(=O)NCCN1CC(c1ccccc1)c1ccccc1)NCCc1cn[nH]c1 (stereo unspecified) | 17% | 
COc1cccc(Nc2nc3ccccc3c3nncn23)c1 |  | 16.4 µM (active)
Cc1ccc(/C=N/NC(=O)C(NC(=O)c2ccccc2)c2n[nH]c(=O)c3ccccc23)cc1 (stereo unspecified) | -11.4% | 
COC(=O)C1=C(C)N(Cc2ccccc2)C(=NCCCOC(C)C)N[C@H]1c1ccccc1 |  | 6.51 µM (active)
O=c1c2ccccc2nc2n1C(CSCc1ccccc1)CS2 (stereo unspecified) |  | 8.2 µM (active)
CC1CCC(NC(=O)C2c3ccccc3C(=O)N2Cc2ccc3c(c2)OCO3)CC1 (stereo unspecified) | 6.63% | 
C/C(=N\Nc1ccccc1)c1cccs1 | -0.909% | 
COc1ccc(S(=O)(=O)N2CCN(C(=O)c3cc(C)oc3C)CC2)cc1 | 0.208% | 
Cc1ccc(-c2nn(-c3ccccc3)cc2C(=O)Nc2cccc(S(=O)(=O)N3CCOCC3)c2)cc1 | -25.5% | 
O=C(O)CCC(=O)NCc1ccc2[nH]c3c(c2c1)CCCC3 | -3.68% | 
COc1ccc(C(=O)N2CCCC(C(=O)c3ccccc3OC)C2)cc1OC (stereo unspecified) | 3.42% | 
Cc1cc(Nc2ccccc2)nc(N)n1 | -5.5% | 
COc1ccc(C(=O)Nc2ccc3nc(N4CCCCC4)cc(C)c3c2)cc1OC |  | 23.1 µM (active) and 20.6 µM (active)
COc1cc(NS(=O)(=O)c2ccc(NC(=S)NC(=O)c3ccc(Br)cc3)cc2)ncn1 |  | inactive
COc1ccccc1-c1nc(N2CCN(C)CC2)c2ccccc2n1 | 7.98% | 
O=C(CSc1nc(-c2ccco2)cc(C(F)(F)F)n1)NCc1cccs1 | -9.45% | 
C[C@H]1CC[C@]2(O[C@@H](CCO)C[C@@H](O)[C@@H]2O)O1 | -12.3% | 

SMILES | activity change, negative = growth inhibition | Potency
CC1CCN(C(=O)c2ccc3c(=O)n4c(nc3c2)CCCCC4)CC1 | -3.88% | 
CCCCN(C)c1nnc(NC(=O)Nc2ccc(Br)c(C)c2)s1 | -27.6% | 
NC(=O)[C@H]1CC2(CC(c3cccc(NC(=O)[C@H]4CCC(=O)N4)c3)=NO2)CN1C(=O)c1ccccc1C(=O)c1ccccc1 (stereo partly specified) | 0.837% | 
CCn1ccnc1CN(C)Cc1nc(-c2ccc3c(c2)OCO3)no1 | -11.6% | 
CCCCOC(=O)c1ccc(N2C(=O)CC(N3CCN(C/C=C/c4ccccc4)CC3)C2=O)cc1 (stereo unspecified) | -15.8% | 
S=c1[nH]c(-c2cccs2)cn1-c1ccccc1 | -5.38% | 
CCOCCCNCc1ccc(OCc2ccc(F)cc2)c(OC)c1 | -17.6% | 
CCOC(OCC)c1ccc(/C=C\c2nccc(N)n2)cc1 | -14.8% | 
Cc1ccc(-c2noc(CCC(N)=O)n2)cc1 | -5.46% | 
CCN(c1ncnc2c1cnn2-c1ccc(C)cc1)C1CCCCC1 | -0.498% | 
CCC(CC)c1nn2cc(-c3ccccc3)nc2s1 | -21.2% | 
O=C(Cn1c(-c2cscn2)nc2ccccc21)Nc1ccc(Cl)cc1 |  | 5.8 µM (active)
COc1ccc(C(=O)COC(=O)c2ccc([N+](=O)[O-])s2)cc1OC | -14.7% | 
c1ccc(-c2ccc(OCCN3CCOCC3)cc2)cc1 | -8.28% | 
COc1cccc(-c2cnc(OC(C)(C)C)nc2OC(C)(C)C)c1 | 0.304% | 
Cc1c(NC(=O)CSCc2ccccc2)cccc1C(=O)O | -1.33% | 
COc1ccc(CCNC(=O)C(=O)NCC2CCNCC2)cc1OC | 2.42% | 
COCCn1c(CCC(=O)Nc2cc(C)ccc2C)nc2cccnc21 | -9.25% | 
COc1ccc(S(=O)(=O)NC(=O)C2(C)CCN2C(=O)COc2ccc(Cl)cc2)cc1 (stereo unspecified) | 1.46% | 
Cc1csc(NC(=O)Nc2ccccc2[N+](=O)[O-])n1 | 0.264% | 
CCOC(=O)C1CCCN(S(=O)(=O)c2ccc(-n3cnnn3)c(C)c2)C1 (stereo unspecified) | -25.7% | 
Cn1c(Cc2cccs2)nnc1SCC(=O)Nc1ccccc1 | -14.6% | 
O=c1cc(CSc2ncn[nH]2)[nH]c2ccc(F)cc12 | -18.6% | 

SMILES | activity change, negative = growth inhibition | Potency
O=C(NC(=S)Nc1cc(C(F)(F)F)ccc1N1CCOCC1)c1ccc(-c2cccc(Cl)c2)o1 | -17.4% | 
O=S1(=O)CC(N2CCN(Cc3ccccc3F)CC2)CN1Cc1cn(Cc2ccccc2)nn1 (stereo unspecified) | -28.2% | 
CCCCn1c(N)c(N(CCOC)C(=O)CSCC(=O)Nc2cccc(C)c2)c(=O)[nH]c1=O | -2.79% | 
COCCNc1nc(N)c([N+](=O)[O-])c(N2CCCCCC2)n1 | 11.3% | 
O=C(CCc1ccccc1)Nc1nn[nH]n1 | 1.24% | 
CC(C)(C)OC(=O)C1=C(CO)CS[C@@H]2[C@H](NC(=O)Cc3ccccc3)C(=O)N12 | 4.65% | 
Cc1ccc(NC(=O)Cn2cccc2C2=NC(c3ccccc3)CO2)c(C)c1 (stereo unspecified) | -25.7% | 
CCN(CC)CCNC(=O)CN1N=C(c2ccc(OC)cc2)CCC1=O | 6.9% | 
O=C1CCCCC1Sc1ccc(Cl)cc1[N+](=O)[O-] (stereo unspecified) | -11.8% | 
CC1=NNC(=O)C1CCC(=O)N/N=C\c1ccc(Cl)c(Cl)c1 (stereo unspecified) | 1.5% | 
C[C@@H](C(=O)Nc1ccc2ccccc2c1)[C@@H]1C[C@@]1(C)[C@@H](NC(=O)c1cccnc1)c1ccccc1 | -18.3% | 
COc1ccc(CNC(=O)CSc2n[nH]c(-c3ccc(F)cc3)n2)cc1 | -25.8% | 
O=C(Nc1cccc(F)c1)N1CC2(CCN(C(=O)c3cnccn3)CC2)C1 | 1.43% | 
CC(=O)Nc1ccc(S(=O)(=O)N(C)c2ccc(OCC(=O)OCC(=O)N3CCCCC3)cc2)cc1 | 5.25% | 
CN1CCN(CCNC(=O)Nc2ccccc2[N+](=O)[O-])CC1 | 1.85% | 
CC1=CC(C)(C)NC(=S)N1c1ccccc1 |  | 20.6 µM (active)
O=C(CSc1nnc(CNC(=O)c2ccccc2)n1-c1ccc(F)cc1)Nc1ccccc1F | -13.6% | 
Cc1cc(C)cc(NC(=O)C(OC(=O)c2ccc(O)cc2)c2ccccc2)c1 (stereo unspecified) | -20.1% | 
CCCCCCNC(=O)CSc1nccn1Cc1ccccc1 | -26.6% | 
C/C=C/C(=O)OCc1csc(CC(=O)Nc2ccccc2C)n1 | -11.6% | 
Nc1ccn(C2CC(O)C(CO)O2)c(=O)n1 (stereo unspecified) | -0.714% | 
CC(Sc1nnc(-c2ccccc2F)n1C1CC1)C(N)=O (stereo unspecified) | 0.143% | 
COc1ccc(/C=C(\NC(=O)c2ccc(OC)c(OC)c2)C(=O)NCCc2c[nH]c3ccccc23)cc1 | -1.48% | 

SMILES | activity change, negative = growth inhibition | Potency
CC1(C(=O)NNC(=S)NCC2CCCO2)CC1(Cl)Cl (stereo unspecified) |  | 18.4 µM (active)
CC1(OC(=O)CCc2ccccc2)C(=O)C=C2C=C(c3ccc(C#N)cc3)N(CCc3ccccn3)C=C2C1=O (stereo unspecified) | -22.9% | 
COCCCNS(=O)(=O)c1cccc(S(=O)(=O)c2cccc(S(=O)(=O)NCCCOC)c2)c1 | -26.2% | 
O=C(OCC(=O)N1CCN(C(=O)c2ccco2)CC1)c1ccc(Cl)c(Cl)c1 | -19.4% | 
CC(C)=NN1C(=O)c2ccccc2NC1(C)C | 33% | 
COc1ccc(C(N)c2csc(NC(=O)Nc3cccc(C(F)(F)F)c3)n2)cc1 (stereo unspecified) |  | 18.4 µM (active)
Cc1cccc(-n2cc(CN3CCN(C(=O)c4ncn[nH]4)CC3)c(-c3cccc(F)c3)n2)c1 | -0.232% | 
COc1cccc(-c2ccc(C#N)c(SCC(=O)NCCc3ccc(Cl)cc3)n2)c1 | -4.8% | 
Cc1ccc(-c2csc(NC(=O)Cc3cccs3)n2)cc1C | -14.1% | 
CC1CN(C(=O)N2CCC(C(=O)NCc3cccs3)CC2)c2ccccc2O1 (stereo unspecified) | -3.5% | 
c1ccc(CN2CCC(N=C3NN=C(c4ccc5c(c4)OCCO5)CS3)CC2)cc1 | -26.3% | 
COc1ccccc1CNC(=O)C(Cc1ccccc1)NS(=O)(=O)c1ccc2c(c1)oc(=O)n2C (stereo unspecified) |  | 20.6 µM (active)
COCCCN(C(=O)CSCc1ccc(C)cc1)c1c(N)n(Cc2ccccc2)c(=O)[nH]c1=O | -1.77% | 
CC(C)NC(=O)C1(C)CCCCCN1C(=O)c1ccc(-c2ccccc2)cc1 (stereo unspecified) |  | 18.4 µM (active)
CN1CCN(C(CNC(=O)c2ccccc2F)c2ccc3c(c2)OCO3)CC1 (stereo unspecified) | 6.41% | 
FC(F)(F)c1cccc(Cc2noc(CN3CCC(N4CCCCC4)CC3)n2)c1 | -18.7% | 
C/C(=N\NC(N)=S)c1cccnc1 | -1.16% | 
O=C(Nc1ccc(-c2ccc3nncn3n2)cc1)C1CCCCC1 | -21.7% | 
CC1(C)CC(=O)C=C(N2CCOCC2)C1 | 13.7% | 
S=C(NCC1CCCO1)N1CCN(c2ccc(Cl)c(Cl)c2)CC1 (stereo unspecified) |  | 20.6 µM (active)
Clc1ccc(-c2nc3ccccn3c2CN2CCSCC2)cc1 |  | 29.1 µM (active)
Cc1cc(C)c(C(N)=O)c(Cl)n1 | -4.65% | 
CC(Sc1nnc(CNC(=O)c2ccccc2F)n1C)C(=O)Nc1nccs1 (stereo unspecified) | -16.6% | 

SMILES | activity change, negative = growth inhibition | Potency
CC1(C)OC(=O)C2=C(C[C@@H](C3CC3)O[C@H]2c2ccc(Cl)cc2)O1 | -2.98% | 
COc1ccc(CC(=O)NCc2nnc(SCC(=O)Nc3ncc(C)s3)n2C)cc1 |  | 16.4 µM (active)
O=[N+]([O-])c1c(NCCO)cc(Sc2nc3ccccc3s2)c2nonc12 |  | 0.82 µM (active)
Clc1ccc(Cl)c(Oc2ccc(Oc3nc(Cl)ccc3Cl)cc2)n1 |  | inactive
c1ccc2cc(CCCc3cc4ccccc4cn3)ncc2c1 | -26.5% | 
Cc1ccnc(NS(=O)(=O)c2ccc(NC(=O)c3oc4ccccc4c3C)cc2)n1 | -7.62% | 
CCCCN(CC)C(=O)c1c[nH]c2ccc(S(=O)(=O)Nc3cccc(OC)c3)cc2c1=O | -16% | 
CCC(=C/c1sc2ccc3ccccc3c2[n+]1C)/C=C1\Sc2ccc3ccccc3c2N1C |  | 0.231 µM (active)
CCOc1ccc(-n2cnc3c(=O)[nH]c(N)nc32)cc1 | 2.7% | 
CCCCC(=O)N(C)c1c(CC)nc2c(OCc3ccc(Cl)cc3Cl)cccn12 |  | 20.6 µM (active)
O=C(CN1C(=O)COc2ccc(Cl)cc21)Nc1ccc(N2CCOCC2)cc1 | -2.92% | 
O=C(NCc1ccc(F)cc1)c1cc(C2CCCCN2C(=O)C2CCCCC2)on1 (stereo unspecified) |  | 18.4 µM (active)
COc1ccc(S(=O)(=O)NCC(c2ccc(N(C)C)cc2)N2CCc3ccccc32)cc1OC (stereo unspecified) | -11.8% | 
COc1ccc(CCNC(=O)CCc2ccccc2O)cc1OC | -0.264% | 
COc1ccccc1C(=O)NCCC(=O)NC(C)CCc1ccccc1 (stereo unspecified) | -16.7% | 
CC(C)OCC(O)CN1CCN(C(c2ccccc2)c2ccccc2)CC1 (stereo unspecified) | -17.3% | 
Cc1ccc(OCCNC(=O)CN2C(=O)NC3(CCCC3)C2=O)cc1 | 6.25% | 
CC(C)(C)C(=O)NC1CC2CCCC(C1)N2C(=O)Nc1ccccc1F (stereo unspecified) | 3.31% | 
CSc1ncnc2c1ncn2CC(=O)C1CCC2C3CCC4=CC(=O)CCC4(C)C3CCC12C (stereo unspecified) |  | 5.8 µM (active)
